# Screen size: about 290,000 compounds; about 3,200 (1.1%) were called active. Rule as the data show it: active = inhibition above about 60%; inactive = the rest. Only a selection was taken, and actives are over-represented in it overall.
# Target: Phosphoethanolamine/phosphocholine phosphatase (Homo sapiens) (UniProt Q8TCT1)
# Assay: PubChem AID 1565
# Conditions: recombinant PHOSPHO1, absorbance phosphatase assay; at 13.3 µM; hits give high values
# Phosphoethanolamine/phosphocholine phosphatase (Homo sapiens), sequence (Q8TCT1 whole entry, looked up): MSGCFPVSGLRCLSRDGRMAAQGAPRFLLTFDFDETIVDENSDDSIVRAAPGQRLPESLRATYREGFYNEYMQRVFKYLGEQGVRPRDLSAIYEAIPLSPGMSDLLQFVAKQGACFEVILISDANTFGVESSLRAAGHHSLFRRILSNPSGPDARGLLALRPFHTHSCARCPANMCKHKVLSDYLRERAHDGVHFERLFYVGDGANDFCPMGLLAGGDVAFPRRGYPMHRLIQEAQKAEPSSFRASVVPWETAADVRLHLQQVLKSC
row,SMILES,inhibition
1,Cc1ccc(NC(=O)CN2C(=O)NC(C)(c3ccc(Cl)cc3)C2=O)c(Br)c1 (centres undefined),27.9% (inactive)
2,COc1cccc(NC(C)=[N+](C)CCNS(=O)(=O)c2ccc(Cl)cc2)c1,-9% (inactive)
3,CCOC(=O)c1ccc(NC(=O)CSc2nnc(COc3ccccc3OC)n2C)cc1,6.3% (inactive)
4,O=C(c1ccccc1)N1CCC(CC2CC(c3ccc(Cl)cc3)=NO2)(C(=O)NCC2CCCCC2)CC1 (centres undefined),-1.7% (inactive)
5,COC(=O)c1ccc(S(=O)(=O)N2CCc3ccccc3C2)cc1,44.4% (inactive)
6,O=C(Nc1ccc(Cl)c(Cl)c1)N1CC=C(c2ccccc2)CC1,61.1% (active)
7,Cc1ccc(S(=O)(=O)N2CCN=C2SCc2c(F)cccc2Cl)cc1,22.6% (inactive)
8,CCCCC(=O)Nc1ccccc1N1CCN(c2ccc(F)cc2)CC1,-152% (inactive)
9,COc1ccc(C2/C(=C(/O)c3ccccc3)C(=O)C(=O)N2C)c(OC)c1 (centres undefined),-2.4% (inactive)
10,O=C(Nc1cccc(F)c1)N1C2CCC1CC(O)(c1cccnc1)C2 (centres undefined),61.5% (active)
11,O=C(CSc1nc2ccc(Nc3nc(N4CCOCC4)nc(N4CCOCC4)n3)cc2s1)NCc1ccco1,16.2% (inactive)
12,Cc1cccc(N=C2NN=C(c3c[nH]c4ccccc34)CS2)c1,-2% (inactive)
13,CS(=O)(=O)NCc1ccc(C(=O)NCc2ccccc2)cc1,-10% (inactive)
14,CC(C)c1ccc(S(=O)(=O)NC2CCCC2)cc1,24% (inactive)
15,Cc1nn(C)c(C)c1C(C)NC(=O)c1ccc(OC2CCN(Cc3ccccn3)CC2)cc1 (centres undefined),18.5% (inactive)
16,Cc1ccc(CNC(=O)CN2CCN(Cc3ccc(Cl)cc3)C2=O)cc1,4.8% (inactive)
17,CCOc1ccc(NC(=O)CCCCCN2C(=O)[C@@H]3Cc4ccccc4CN3C2=O)cc1,6.8% (inactive)
18,COC(=O)Cc1cnc(NC(=O)CSc2nc(C(C)C)cc(=O)[nH]2)s1,26.5% (inactive)
19,O=C1CC(Sc2ncn[nH]2)C(=O)N1c1ccccc1 (centres undefined),97.9% (active)
20,O=C(N/N=C/c1ccc(Cl)c(Cl)c1)c1ccc2nc[nH]c2c1,29.8% (inactive)

row,SMILES,inhibition
1,COC(=O)[C@@H](Cc1ccccc1)NC(=O)NCCc1ccccc1,34% (inactive)
2,O=C(Cc1ccccc1)NNS(=O)(=O)c1ccc([N+](=O)[O-])cc1,6.7% (inactive)
3,CCOC(=O)c1c(C)[nH]c(C)c1S(=O)(=O)NCCCc1ccco1,-28.5% (inactive)
4,CC1CCN(CC(=O)c2c[nH]c3ccccc23)CC1,47.6% (inactive)
5,COc1ccc(CN(C)C(=O)c2cc(-c3ccc(C)cc3C)nc3ccccc23)c(OC)c1OC,31.9% (inactive)
6,Cc1cc(N2CCN(S(=O)(=O)c3ccc(C)c(C)c3)CC2)c2ccccc2n1,-5.3% (inactive)
7,Cn1c(CNC(=O)c2ccccc2F)nnc1SCc1ccc(F)cc1,15.9% (inactive)
8,COc1ccc(OC)c(C(=O)NC(CC(N)=O)c2ccc(N3CCC(N4CCCCC4)CC3)c([N+](=O)[O-])c2)c1 (centres undefined),-18.6% (inactive)
9,OC(COc1ccc2ccccc2c1)CN1CCOCC1 (centres undefined),8% (inactive)
10,CC(=O)N1c2ccc(S(=O)(=O)N3CCCC(C(=O)Nc4ccc(C)cc4C)C3)cc2CC1C (centres undefined),25.4% (inactive)
11,O=C(CSc1nnc(-c2cccs2)n1-c1ccccc1)NCc1ccco1,14.6% (inactive)
12,CCOC(=O)C1=NN(c2ccc(Cl)cc2)/C(=C/C2=NCCc3cc(OC)c(OC)cc32)S1,63.1% (active)
13,CCOc1ccccc1N1CCN(C(=O)c2ccc3[nH]c(C)c(C)c3c2)CC1,18.1% (inactive)
14,COc1cccc(/C=N/Nc2ncc(C(F)(F)F)cc2Cl)c1O,-8.9% (inactive)
15,COc1ccc(CC(=O)N[C@@H](CCSC)c2nc3ccccc3[nH]2)cc1,12.4% (inactive)
16,Cc1cc(C)cc(NS(=O)(=O)c2ccc(F)cc2)c1,28.3% (inactive)
17,Cc1ccc(N2C(=O)CC(Sc3ncn[nH]3)C2=O)cc1 (centres undefined),105% (active)
18,Cc1cc(NC(=O)c2ccccc2C)no1,19.1% (inactive)
19,COc1cccc(CNC(=O)c2nnn(CC(=O)Nc3cc(C)ccc3C)c2N)c1,37.5% (inactive)
20,CCN(CC(=O)NCc1cccs1)C(=O)c1ccccc1F,16.3% (inactive)

row,SMILES,inhibition
1,COc1ccccc1CCCNC(=O)C1CCC(=O)N(CCN2CCOCC2)C1 (centres undefined),4.2% (inactive)
2,Cn1c(SCC(=O)c2cccs2)nnc1-c1ccco1,64.6% (active)
3,O=C(O)CSCC(=O)Nc1ccc(C(F)(F)F)cc1,46.4% (inactive)
4,S=c1[nH]cc(-c2ccc(Cl)cc2)n1-c1ccccc1,69.5% (active)
5,Nc1ccc(C(=O)Nc2ccccc2N)cc1,8.3% (inactive)
6,O=C(Nc1ccncc1)c1ccc([N+](=O)[O-])cc1Cl,15.6% (inactive)
7,CC(=O)N1CCC(C(=O)OCc2ccc(Cl)cc2)(c2ccccc2)CC1,40% (inactive)
8,COc1ccccc1C1/C(=C(/O)c2ccc(OC(C)C)cc2)C(=O)C(=O)N1c1cc(C)on1 (centres undefined),-55.7% (inactive)
9,Cc1ccc(-n2c(N)c(C(=O)N3CCOCC3)sc2=S)c(C)c1,87.8% (active)
10,Cc1ccc(NC(=O)N2CCC(O)(c3cccnc3)CC2)cc1,1% (inactive)
11,COc1cccc(NCCC(=O)c2cccc([N+](=O)[O-])c2)c1,22.6% (inactive)
12,Oc1ccccc1/C=N/n1c(-c2cccs2)n[nH]c1=S,106% (active)
13,COC(=O)c1ccc(COc2ccc(C#N)cc2)o1,44.1% (inactive)
14,CCS(=O)(=O)NCCc1ccc(OC)c(OC)c1,-2.4% (inactive)
15,CC(=O)Oc1ccc2c(=O)oc(-c3ccc([N+](=O)[O-])cc3)nc2c1,35.6% (inactive)
16,CCOC(=O)Cc1csc(SCc2cc(=O)oc3cc(O)ccc23)n1,-13.2% (inactive)
17,CC1(C)Oc2ccc3ccc(=O)oc3c2/C(=N/O)C1=O,50.4% (inactive)
18,COc1cccc(CNC(=O)c2cccnc2Sc2ccc(Cl)cc2)c1,23.3% (inactive)
19,CCN(CC)c1ccc(NC(=O)c2ccc(Cl)nc2)cc1,74.3% (active)

# — PubChem BioAssay AID1565 (Sanford-Burnham Center for Chemical Genomics, 2009)
